# Out of some 58,000 compounds screened, about 3,400 (5.9%) were called active.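 The calls were made as follows: active = luminescence count or its row- and column-corrected plate score outside the 99.7% band of the plate's sample wells, on either side; inactive = the rest.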 The sample as a whole holds a higher share of actives than the screen did.
# Target: D(1A) dopamine receptor (Homo sapiens) (UniProt P21728)
# Test: D1 CRE-luciferase signal change, two-sided – cell-based, HEK293 D1, dopamine EC30, D1 allosteric modulator project, primary screen (AID 641)
# Details: dopamine EC30 potentiation, at 10 µM, actives deviate in either direction
# D(1A) dopamine receptor (Homo sapiens), sequence (P21728 whole entry, looked up): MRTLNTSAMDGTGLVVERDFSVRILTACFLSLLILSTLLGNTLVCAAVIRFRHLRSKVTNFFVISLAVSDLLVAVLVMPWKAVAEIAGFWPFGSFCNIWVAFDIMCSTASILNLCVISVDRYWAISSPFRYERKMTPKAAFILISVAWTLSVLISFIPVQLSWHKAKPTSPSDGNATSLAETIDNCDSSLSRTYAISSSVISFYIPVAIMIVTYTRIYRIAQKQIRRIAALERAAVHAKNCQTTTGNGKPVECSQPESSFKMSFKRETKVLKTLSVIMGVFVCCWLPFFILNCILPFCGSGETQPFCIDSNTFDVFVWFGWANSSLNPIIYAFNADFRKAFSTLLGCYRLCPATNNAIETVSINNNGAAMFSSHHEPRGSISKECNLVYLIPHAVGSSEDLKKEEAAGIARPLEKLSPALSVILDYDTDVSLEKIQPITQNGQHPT
row,Structure (SMILES),B-score
1,c1c2c(cc3sc(N4CCCCC4)nc13)OCCO2,-4.94 (active)
2,N#CC1=C(N)OC2=C(C(=O)CCC2)C1C1CC=CCC1 (stereo not drawn),-0.19 (inactive)
3,CCN1CCCC1CNc1ncnc2c1[nH]c1ccc(F)cc12 (stereo not drawn),-0.311 (inactive)
4,CC(C)(C)Nc1c(N)c(=O)oc2ccccc12,-1.25 (inactive)
5,CC(=O)Nn1cc2c(=O)n(C)c(=O)n(C)c2c1,0.00279 (inactive)
6,O=C(C1=C(O)C(=O)N(c2ncccn2)C1c1cccs1)c1ccco1 (stereo not drawn),-0.746 (inactive)
7,Cc1cccc(N2CCN(C(c3ccccc3)c3nnnn3CC3CCCO3)CC2)c1C (stereo not drawn),-1.87 (inactive)
8,O=C(Nc1c(C(=O)N2CCCCC2)cnn1-c1ccccc1)c1ccco1,-0.19 (inactive)
9,COc1ccc(-n2c(Cc3cccn3C)nnc2SCC(=O)Nc2cc(C)cc(C)c2)cc1,11.4 (active)
10,O=C(CSc1nc2ncccc2[nH]1)Nc1ccc2c(c1)OCCO2,0.287 (inactive)
11,CCOc1ccc(-c2nnc3ccc(SC)nn23)cc1,-4.57 (active)
12,Cc1cc(Nc2ccc(Br)cc2F)n2ncnc2n1,-0.165 (inactive)
13,Cn1c(-c2ccc(C(=O)c3ccccc3)s2)nc2ccccc21,-0.58 (inactive)
14,COCC(C)N=CC1=C(O)CC(C)(C)CC1=O (stereo not drawn),0.0482 (inactive)
15,CCOc1ccccc1C1CC(c2ccc(Cl)cc2)Nc2nc(N)nn21 (stereo not drawn),1.36 (inactive)
16,CCNC(=O)CCc1nc(-c2ccc(C(C)(C)C)cc2)no1,-0.735 (inactive)
17,O=C(O)[C@@H]1CCCN1c1ncnc2sc3c(c12)CCC3,-0.0144 (inactive)
18,COC(=O)C1=C(C)NC(=O)NC1/C=C/c1ccccc1 (stereo not drawn),0.394 (inactive)
19,COc1ccc(C2CC(=O)C=C(NCC3CCCO3)C2)cc1 (stereo not drawn),0.013 (inactive)
20,O=C(c1cnn2ccccc12)N1CCc2ccccc21,-0.641 (inactive)
21,O=C(NCCCNCc1ccccc1)c1ccc(/C=N/O)nc1,-0.581 (inactive)
22,CCCc1[nH]nc2c1C(c1ccc(OC)c(Cn3nc(C)c(Br)c3C)c1)C(C#N)=C(N)O2 (stereo not drawn),0.961 (inactive)
23,Nc1ccc(S(=O)(=O)NC(=O)c2ccccc2)cc1,31.8 (active)
24,CCn1c2c(c3ccc(OC)cc31)CCCC2=O,0.923 (inactive)
25,N#Cc1nc(COc2ccc(-c3ccccc3)cc2)oc1NCc1cccnc1,-1.5 (inactive)
26,COc1ccc(NC(=O)C2CCCN(S(=O)(=O)c3cccc4cccnc34)C2)cc1OC (stereo not drawn),11.5 (active)

row,Structure (SMILES),B-score
1,CNC(=O)CN1C(=O)c2ccccc2S1(=O)=O,0.686 (inactive)
2,O=C(CSC1=NCCS1)Nc1nc(-c2ccccc2)cs1,2.09 (inactive)
3,COc1ccc(C2=CC(c3cccc(OC)c3)n3nnnc3N2)cc1 (stereo not drawn),1.89 (inactive)
4,CCn1c(=N)c(C(=O)NCCCOC)cc2c(=O)n3cccc(C)c3nc21,-0.055 (inactive)
5,COc1ccc(CCNC(=O)CSc2nnc(-c3cccc(F)c3)o2)cc1OC,0.506 (inactive)
6,Cc1ccccc1CN1CCN(CC(=O)NCc2ccccn2)C1=O,-0.577 (inactive)
7,CSCCC1NC2(C(=O)Nc3ccc(Cl)cc32)[C@@H]2C(=O)N(C3CCCC3)C(=O)[C@H]12 (stereo partly drawn),0.395 (inactive)
8,CCOc1ccccc1NC(=O)C1CCN(S(=O)(=O)c2c(C)nn(C)c2C)CC1,-0.536 (inactive)
9,Cc1cc(C(=O)O)c(S(C)(=O)=O)s1,0.833 (inactive)
10,CCOCC(=O)Nc1sc2c(c1C(=O)OCC)CCCC2,-0.0785 (inactive)
11,Cc1ccc(-c2noc(-c3ccccc3C(=O)NCC3CCCO3)n2)cc1 (stereo not drawn),-0.376 (inactive)
12,CCC(=O)NC(=Nc1nc2ccccc2s1)NC(=O)CC,11.5 (active)
13,O=C(CN1C2CCC1CC(NC(=O)C1CC1)C2)NCc1ccccc1 (stereo not drawn),0.0586 (inactive)
14,CCOc1ccc(-c2nnn(CC(=O)N3CCN(c4ccc(OC)cc4)CC3)n2)cc1OCC,3.84 (active)
15,N#Cc1nc(Cc2cccc3ccccc23)oc1NCc1ccc2c(c1)OCO2,-0.388 (inactive)
16,CCNc1nc(NCC)nc(N(C)n2cnnc2)n1,6.74 (active)
17,CCOC(=O)N1CCC(NC(=O)CCc2cn(C)c3ccccc23)CC1,2.11 (inactive)
18,Cc1ccc(C(=O)NCCNS(=O)(=O)c2ccccc2)cc1,-0.839 (inactive)
19,COc1ccc(Nc2cc(C)nc(-n3nc(C)cc3C)n2)cc1,7.36 (active)
20,Cc1ccccc1NC(=O)c1cnn(-c2ccccc2)c1NC(=O)c1ccco1,-0.921 (inactive)
21,CCOc1ccc(-c2nnn(CC(=O)N3CCN(c4ccc(F)cc4)CC3)n2)cc1OCC,-0.401 (inactive)
22,COCCN1Cc2cccc(C(=O)Nc3ccccc3OC)c2C1=O,0.446 (inactive)
23,COC(=O)c1ccc(CSc2nc3ccccc3c(=O)n2-c2cccc(OC)c2)o1,2.88 (inactive)
24,COc1ccc(S(=O)(=O)N2CCC(C(=O)N3CCOCC3)CC2)cc1OC,1.55 (inactive)
25,CC(=O)Nc1ccc(N2CCOCC2)c(C(=O)Nc2cccc(C)c2)c1,-0.395 (inactive)
26,COc1ccccc1NC(=O)C1=C(C)NC2=C(C(=O)CCC2)C1c1ccc(C)o1 (stereo not drawn),0.26 (inactive)

row,Structure (SMILES),B-score
1,CN(Cc1ccccc1)c1nc2c(c(=O)[nH]c(=O)n2C)n1CCSc1nc2ccccc2[nH]1,1.93 (inactive)
2,O=C(CSc1nnnn1C1CCCC1)Nc1ccc2c(c1)OCCO2,-0.309 (inactive)
3,Cc1cc(=O)cc(C)[nH]1,-0.271 (inactive)
4,OC(COc1cccc2ccccc12)CN1CCN(c2ccccn2)CC1 (stereo not drawn),-4.42 (active)
5,CCOC(=O)c1[nH]c2c(c1C)C(=O)CC(c1ccc(N(C)C)cc1)C2 (stereo not drawn),-1.04 (inactive)
6,CCc1cc(=O)oc2cc(OCC(=O)N3CCCc4ccccc43)ccc12,8.41 (active)
7,c1ccc(-n2ncc3c2ncn2c(CSc4nc5ccccc5s4)nnc32)cc1,-0.538 (inactive)
8,CCOc1ccc(Cn2c(SCCCCC#N)nc3c2c(=O)n(C)c(=O)n3C)cc1OCC,10.1 (active)
9,Cc1nn(-c2ccccc2)c(CC(C)(C)C(=O)O)c1C(=O)O,0.0788 (inactive)
10,COc1cccc(NC(=O)Nc2nnc(N3CCCCC3C)s2)c1 (stereo not drawn),-0.931 (inactive)
11,Nc1nnc(C2CCCC2)s1,-1.25 (inactive)
12,C=C(C)COc1ccc(-c2n[nH]c(C)c2-c2ccccc2)c(O)c1,0.197 (inactive)
13,Cc1nc(SC(C)C)[nH]c(=O)c1Cc1ccccc1,0.348 (inactive)
14,CCCC(C(=O)N1CCOCC1)N1C(=O)C2C3C=CC(C3)C2C1=O (stereo not drawn),-0.388 (inactive)
15,CCCCn1c(CN2CCN(CCO)CC2)nc2ccccc21,1.03 (inactive)
16,COc1ccc(N2CCN(C(c3cc4ccc(C)cc4[nH]c3=O)c3nnnn3C3CCCC3)CC2)cc1 (stereo not drawn),0.0349 (inactive)
17,N#Cc1ccc(COC(=O)Cn2nnc(-c3ccccc3)n2)cc1,0.71 (inactive)
18,O=C(Nc1ccc2c(c1)OCCO2)C1CCCN(c2ncccn2)C1 (stereo not drawn),-3.93 (active)
19,CCC(Sc1nncn1C)C(=O)Nc1nnc(-c2ccc(Cl)cc2)s1 (stereo not drawn),0.176 (inactive)
20,C=C(C)Cn1c(N2CCN(CC)CC2)nc2c1c(=O)[nH]c(=O)n2C,0.264 (inactive)
21,CCOC(=O)c1cc2n(c1N)-c1ccccc1C2=O,1.46 (inactive)
22,O=C(NCc1ccccn1)c1ccc2nc(-c3ccco3)c(-c3ccco3)nc2c1,7.64 (active)
23,COc1ccc(OC)c2c1sc(=NC(=O)CN1C(=O)CCC1=O)n2C,2.86 (inactive)
24,O=C(c1ccco1)N1CCN(C(=O)C2CC(c3ccc(F)cc3)=NO2)CC1 (stereo not drawn),-0.404 (inactive)
25,CC(=O)OC(C)C[N+](C)(C)C (stereo not drawn),6.75 (active)
26,Cc1ccc(S(=O)(=O)NC(=O)N2CCCC(C)(C)C2)cc1,-6.08 (active)

row,Structure (SMILES),B-score
1,CCOC(=O)c1sc(NC(=O)C(CC)Sc2nccn2C)nc1C (stereo not drawn),0.947 (inactive)
2,COc1ccc(-c2nn3c(-c4ccccc4)nnc3s2)cc1OC,8.24 (active)
3,N#CCCN1CCN(S(=O)(=O)c2ccc(S(=O)(=O)N3CCCC3)cc2)CC1,0.478 (inactive)
4,CC(=O)Nc1cccc(NC(=O)c2c(-c3ccccc3)noc2C)c1,0.894 (inactive)
5,CCN(CC)CCN1C(=O)C(=O)/C(=C(/O)c2ccc(OC)c(OC)c2)C1c1ccccn1 (stereo not drawn),-0.322 (inactive)
6,Cc1nn2c3ccccc3nc2n(C)c1=O,0.34 (inactive)
7,CCCn1c(=O)c2[nH]c(C3CCCC3)nc2n(CCC)c1=O,20 (active)
8,Cc1noc(NS(=O)(=O)c2ccc(N3CC(O)=C(c4ccccc4)C3=N)cc2)c1C,0.215 (inactive)
9,Cc1ccc(-c2cc(C(F)(F)F)n3nc(C(=O)N4CCCC4)cc3n2)cc1,1.18 (inactive)
10,CC1CCCN(Cc2nc3c(c(=O)n(C)c(=O)n3C)n2Cc2cccc3ccccc23)C1 (stereo not drawn),-0.313 (inactive)
11,O=S(=O)(c1cccs1)N1CCN(Cc2ccccc2)CC1,0.549 (inactive)
12,O=P(O)(CN1CCCCC1)CN1CCCCC1,-0.0507 (inactive)
13,CC(C)Nc1nc(N(c2ccccc2)c2ccccc2)nc(-n2ccnc2)n1,0.848 (inactive)
14,CCCc1nc(-c2ccccc2O)n(-c2ccccc2)n1,8.71 (active)
15,Cc1cc(/C=N/n2cnnc2)c(C)n1-c1ccc2ncccc2c1,-0.264 (inactive)
16,Brc1cccc(-c2nnc3n2CCC3)c1,0.138 (inactive)
17,CN1C(=O)c2ccc(NC(=O)c3c(F)c(F)c(F)c(F)c3F)cc2C1=O,0.371 (inactive)
18,COc1ccc(OC)c2sc(NC(=O)C3COc4ccccc4O3)nc12 (stereo not drawn),1.13 (inactive)
19,Cn1c(-c2ccc(F)cc2)cnc1SCC(=O)NCc1ccco1,-0.294 (inactive)
20,COc1cccc(C2/C(=C(/O)c3ccc(F)cc3)C(=O)C(=O)N2CCN(C)C)c1 (stereo not drawn),-0.0254 (inactive)
21,CC1=CC(C)(C)N(C(=O)CSc2nccn2C)c2cc(C)ccc21,-0.925 (inactive)
22,Cc1cc(C)nc(-n2nc(C)cc2NC(=O)c2ccc(Br)o2)n1,6.02 (active)
23,CCCCn1c(SCC(=O)NCC2CCCO2)nc2ccc(N3CCOCC3)cc2c1=O (stereo not drawn),0.249 (inactive)
24,COc1ccc(-n2c(SC)nc(O)cc2=O)cc1,0.0194 (inactive)
25,O=C(Nc1nc(-c2ccncc2)cs1)C1COc2ccccc2O1 (stereo not drawn),1.39 (inactive)

# Reference: PubChem BioAssay AID641 (Vanderbilt High Throughput Screening Facility, 2007)
